The target in this experiment is Focal adhesion kinase 1 (Homo sapiens) (UniProt Q05397). The experiment in a line: PTK2 protein binding on printed compound slides – biochemical, small-molecule microarray, 635/667 nm fluorescence, BSA, DTT, primary screen (AID 1130).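 Note: composite of spot emission at 667 nm and signal to noise over triplicate slides.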 Particulars: 635 nm fluorescence, higher = more signal.
Sequence of Focal adhesion kinase 1 (Homo sapiens) (Q05397 whole entry, looked up): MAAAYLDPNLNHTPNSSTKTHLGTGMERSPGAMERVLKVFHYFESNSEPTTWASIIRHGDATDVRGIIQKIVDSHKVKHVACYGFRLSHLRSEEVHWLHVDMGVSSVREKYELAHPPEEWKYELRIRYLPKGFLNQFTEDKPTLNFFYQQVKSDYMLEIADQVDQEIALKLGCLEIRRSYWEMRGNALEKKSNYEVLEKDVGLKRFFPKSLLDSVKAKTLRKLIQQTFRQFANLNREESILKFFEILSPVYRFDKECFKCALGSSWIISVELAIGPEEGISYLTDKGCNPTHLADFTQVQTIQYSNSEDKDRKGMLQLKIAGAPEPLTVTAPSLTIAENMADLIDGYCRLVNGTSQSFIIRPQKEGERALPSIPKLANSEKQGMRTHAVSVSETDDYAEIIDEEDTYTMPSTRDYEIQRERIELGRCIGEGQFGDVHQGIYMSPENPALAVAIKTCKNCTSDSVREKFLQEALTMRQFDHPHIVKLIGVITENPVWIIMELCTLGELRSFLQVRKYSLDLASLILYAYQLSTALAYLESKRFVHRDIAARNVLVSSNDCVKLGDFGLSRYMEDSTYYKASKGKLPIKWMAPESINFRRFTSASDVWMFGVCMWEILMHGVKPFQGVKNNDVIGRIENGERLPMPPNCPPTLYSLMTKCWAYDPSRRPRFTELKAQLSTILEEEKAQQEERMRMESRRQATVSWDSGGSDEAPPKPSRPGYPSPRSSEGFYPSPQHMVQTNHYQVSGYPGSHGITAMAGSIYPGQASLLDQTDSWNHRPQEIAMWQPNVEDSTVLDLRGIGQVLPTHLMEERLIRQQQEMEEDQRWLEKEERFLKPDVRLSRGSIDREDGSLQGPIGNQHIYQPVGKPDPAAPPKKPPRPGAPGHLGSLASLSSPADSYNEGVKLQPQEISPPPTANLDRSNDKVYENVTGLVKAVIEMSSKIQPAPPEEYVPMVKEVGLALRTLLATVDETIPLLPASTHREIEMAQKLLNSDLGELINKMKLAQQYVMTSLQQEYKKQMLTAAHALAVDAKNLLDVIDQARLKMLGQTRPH
As for `O=C(N1CCOCC1)[C@@]1(Cc2ccccc2)COC(c2ccc(OCCCO)cc2)=N1`, the composite z-score stood at 0.674.
The figure for `C=CCC(OC(C)=O)[C@@H]1[C@@H](N(Cc2ccc(-c3cccc(C(F)(F)F)c3)o2)C(=O)c2ccc(-c3ccccc3)cc2)c2cc(OCCCO)ccc2N1C(=O)c1ccc2ccccc2c1` (some centres not stated) is 0.0473.
Next, `[N-]=[N+]=NCc1ccccc1[C@@H]1OC(c2ccc(OCCCO)cc2)=N[C@]1(Cc1ccccc1N=[N+]=[N-])C(=O)NCC(O)CO` (some centres not stated): 0.955; `CCCNC(=O)[C@@]1(c2ccc([N+](=O)[O-])cc2)CC(=O)N(C(C)C)[C@@H]1c1ccc(CO)cc1`: 0.856.
For the compound `CC(C)N1C(=O)C[C@@](C(=O)NCCN2CCOCC2)(c2ccc([N+](=O)[O-])cc2)[C@H]1c1ccc(CO)cc1`, the composite z-score was -0.455.
The figure for `CCCC[C@H]1OB(O)C[C@H]2C1=C(COc1ccccc1)C[C@H]1C(=O)C=CC(=O)[C@H]12` is 0.628.
Next, `CC(C)[Si](C#CCCc1ccccc1)(O[C@H](c1ccccc1)c1cn(Cc2ccccc2)nn1)C(C)C`: 0.104.

Values taken from PubChem BioAssay.
